Records with an inconclusive call do not appear. Activity calls are given as the source filed them. Rule for the calls, unless noted: active = hit-call score of the fitted dose curve at least 0.9, where 1 is the maximum; inconclusive = response in the unintended direction; inactive = score below 0.9. Where a SMILES comes first, the peptide text is derived from it. [ ]: non-standard residue; d: D form. pGlu = O=C1CC[C@@H](C(=O)O)N1; Thz = O=C(O)[C@@H]1CSCN1
Experiments:
[1] = TOX21_p53_BLA_p2_viability: Viability Assessment in the Tox21 HCT-116 p53 Agonism Beta-lactamase Assay, Phase 2 (AID 2283591);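 note: compound exposure lasted 16 h at 37 °C; actives lower the ATP signal meaning cytotoxicity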
In short: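 Cytotoxicity readout: CellTiter-Glo ATP luminescence, 30 min at room temperature, after the beta-lactamase read. Cells were HCT116 exposed 16 h at 37C to compounds pin-transferred at 217-fold dilution from DMSO stocks.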

[2] = target: Cellular tumor antigen p53 (Homo sapiens) (UniProt P04637); assay: TOX21_p53_BLA_p2_ratio: Tox21 HCT-116 p53 Agonism Beta-lactamase Assay, Ratio, Phase 2 (AID 2283592)
In short: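 Read-out is the blue/green (460/530 nm, 405 nm excitation) ratio after 2 h CCF4-AM loading, fitted as gain versus DMSO. Compounds, pinned at 217-fold dilution from DMSO stocks, stayed 16 h on HCT-116 beta-lactamase reporter cells seeded 5 h earlier.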

[3] = target: Cellular tumor antigen p53 (Homo sapiens) (UniProt P04637); assay: TOX21_p53_BLA_p3_ratio: Tox21 HCT-116 p53 Agonism Beta-lactamase Assay, Ratio, Phase 3 (AID 2283596)
In short: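 Cells were seeded at 4000/well, rested 5 h at 37C, then dosed with DMSO compound solutions (217-fold dilution) for 16 h. CCF4-AM substrate was loaded for 2 h at room temperature, and the 460/530 nm emission ratio was fitted for gain of signal versus DMSO.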

[4] = TOX21_p53_BLA_p4_viability: Viability Assessment in the Tox21 HCT-116 p53 Agonism Beta-lactamase Assay, Phase 4 (AID 2283597);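 note: hits lower the luminescence signal meaning cytotoxicity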
In short: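 Cytotoxicity as reduced cellular ATP (CellTiter-Glo luminescence, 30 min room temperature), measured in the same wells following the CCF4 FRET p53 reading. Human HCT-116 cells received compounds in DMSO (217-fold dilution) for 16 h.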

[5] = TOX21_p53_BLA_p5_viability: Viability Assessment in the Tox21 HCT-116 p53 Agonism Beta-lactamase Assay, Phase 5 (AID 2283600)
In short: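 Viability came from CellTiter-Glo ATP luminescence, read after 30 min at room temperature. Before this, HCT-116 p53-bla cells (4000/well) had 16 hours of compound exposure at 37C, with DMSO stocks diluted 217-fold on transfer.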

[6] = target: Cellular tumor antigen p53 (Homo sapiens) (UniProt P04637); assay: TOX21_p53_BLA_p4_ratio: Tox21 HCT-116 p53 Agonism Beta-lactamase Assay, Ratio, Phase 4 (AID 2283601)
In short: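 Signal is the blue/green (460nm/530nm) ratio of cleaved versus uncleaved CCF4-AM substrate, read after 2 h substrate loading. Cells were HCT116 carrying the p53-responsive beta-lactamase reporter, dosed 16 h at 37C, 5% CO2; CellTiter-Glo measured in parallel.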

[7] = tested on: Brachyury (BRA) Protein Expression, Deisenroth Lab, TBXT (gene 6862); assay: CCTE_Deisenroth_DEVTOX-GLR_legacy_Bra: (Legacy) CCTE's DevTox GLR-Endo Assay Evaluation of Brachyury (BRA) Protein Expression, Deisenroth Lab (AID 2284329; active = hit-call score of the fitted dose curve at least 0.9, where 1 is the maximum; inactive = score below 0.9)
In short: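 Percent Bra-positive cells, scored by high-content imaging against a threshold of 5x BMAD over the undifferentiated control median, with the 0.2% DMSO median subtracted. RUES2-GLR cultures were dosed twice at 24 h intervals across a 48 h differentiation, at 1 nM–200 uM in ten steps, with n=4 replicates.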

[8] = CCTE_Deisenroth_DEVTOX-GLR_legacy_CellCount: (Legacy) Viability Assessment in CCTE's DevTox GLR-Endo Assay, Deisenroth Lab (AID 2284331; active = hit-call score of the fitted dose curve at least 0.9, where 1 is the maximum; inactive = score below 0.9); conditions: actives raise or lower the signal
In short: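 Seed RUES2-GLR 24 h; differentiate 48 h, dosing at 0 and 24 h; fix, stain nuclei; image 5 fields/well; count nuclei. Conc. 1 nM - 200 uM, single technical replicate, n=4 experiments; bidirectional fit vs 0.2% DMSO.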

[9] = tested on: SRY-box transcription factor 2 (SOX2) Protein Expression, Deisenroth Lab, SOX2 (gene 6657); assay: CCTE_Deisenroth_DEVTOX-GLR_legacy_Sox2: (Legacy) CCTE's DevTox GLR-Endo Assay Evaluation of SRY-box transcription factor 2 (SOX2) Protein Expression, Deisenroth Lab (AID 2284346; active = hit-call score of the fitted dose curve at least 0.9, where 1 is the maximum; inactive = score below 0.9)
In short: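 Percent Sox2-positive cells was scored by high-content imaging of 5 fields per well. Positivity cutoff was 5x BMAD over the directed endoderm control, and the DMSO median was subtracted. Cells were RUES2-GLR, dosed twice at 24-h intervals over 48 h of differentiation (1 nM-200 uM).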

[10] = tested on: SRY-box transcription factor 2 (SOX2) Protein Expression, Deisenroth Lab, SOX2 (gene 6657); assay: CCTE_Deisenroth_DEVTOX-GLR_Endo_SOX2: CCTE's DevTox GLR-Endo Assay Evaluation of SRY-box transcription factor 2 (SOX2) Protein Expression, Deisenroth Lab (AID 2284412)
In short: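 Endpoint is percent SOX2-positive cells (SOX2+ count/total cells) minus 0.2% DMSO control, from high-content imaging of fixed, nuclear-stained RUES2-GLR cells. Dosing twice at 24 h intervals over 48 h differentiation, 1 nM–200 uM in 10 points.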

[11] = tested on: SRY-box transcription factor 17 (SOX17) Protein Expression, Deisenroth Lab, SOX17 (gene 64321); assay: CCTE_Deisenroth_DEVTOX-GLR_Endo_SOX17: CCTE's DevTox GLR-Endo Assay Evaluation of SRY-box transcription factor 17 (SOX17) Protein Expression, Deisenroth Lab (AID 2284413; active = hit-call score of the fitted dose curve at least 0.9, where 1 is the maximum; inactive = score below 0.9)
In short: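 RUES2-GLR human pluripotent cells were seeded 24 h, then differentiated toward endoderm for 48 h with two chemical exposures 24 h apart (10-point series, 1 nM - 200 uM). Nuclei-stained fixed cells were imaged; endpoint is percent change in SOX17+ cells versus 0.2% DMSO.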

[12] = tested on: Brachyury (BRA) Protein Expression, TBXT (gene 6862); assay: CCTE_Deisenroth_DEVTOX-GLR_Endo_BRA: CCTE's DevTox GLR-Endo Assay Evaluation of Brachyury (BRA) Protein Expression, Deisenroth Lab (AID 2284417; active = hit-call score of the fitted dose curve at least 0.9, where 1 is the maximum; inactive = score below 0.9)
In short: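 Percent BRA+ (mesoderm) RUES2-GLR cells after 48 h differentiation with two exposures, 1 nM - 200 uM; 0.2% DMSO control subtracted.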

[13] = tested on: SRY-box transcription factor 17 (SOX17) Protein Expression, Deisenroth Lab, SOX17 (gene 64321); assay: CCTE_Deisenroth_DEVTOX-GLR_Pluri_SOX17: CCTE's DevTox GLR-Pluri Assay Evaluation of SRY-box transcription factor 17 (SOX17) Protein Expression, Deisenroth Lab (AID 2284427)
In short: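 The endpoint is SOX17+ cells as a fraction of cell count, corrected for the 0.2% DMSO control and obtained by high-content fluorescence imaging of fixed cells. Cells were RUES2-GLR under a 48-hour endoderm differentiation, dosed twice at 24-hour intervals over 1 nM–200 uM.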

[14] = tested on: SRY-box transcription factor 2 (SOX2) Protein Expression, Deisenroth Lab, SOX2 (gene 6657); assay: CCTE_Deisenroth_DEVTOX-GLR_Pluri_SOX2: CCTE's DevTox GLR-Pluri Assay Evaluation of SRY-box transcription factor 2 (SOX2) Protein Expression, Deisenroth Lab (AID 2284428; active = hit-call score of the fitted dose curve at least 0.9, where 1 is the maximum; inactive = score below 0.9)
In short: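 Percent SOX2+ cells (SOX2+ count per total cells, fluorescent imaging) in RUES2-GLR human pluripotent line, expressed relative to 0.2% DMSO. Compounds dosed twice at 24 h intervals during 48 h, 1 nM - 200 uM, 10 concentrations.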

[15] = CCTE_Deisenroth_DEVTOX-GLR_Pluri_CellCount: Viability Assessment in CCTE's DevTox GLR-Pluri Assay Evaluation of Total Cell Counts, Deisenroth Lab (AID 2284430; active = hit-call score of the fitted dose curve at least 0.9, where 1 is the maximum; inactive = score below 0.9)
In short: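 Cytotoxicity readout: fluorescent nuclei counts by high-content imaging, expressed as percent change relative to 0.2% DMSO. Human RUES2-GLR pluripotent line differentiated 48 h, dosed twice at 24-h intervals across 1 nM - 200 uM (10 points).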

[16] = target: Cellular tumor antigen p53 (Homo sapiens) (UniProt P04637); assay: TOX21_p53_BLA_p5_ratio: Tox21 HCT-116 p53 Agonism Beta-lactamase Assay, Ratio, Phase 5 (AID 2283599)
In short: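 Beta-lactamase reporter ratio (blue 460 nm over green 530 nm, 405 nm excitation) after 2 h CCF4-AM loading, in HCT-116 cells exposed 16 h at 37 C to compounds pinned at 217-fold dilution. Increases relative to DMSO baseline scored.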

Measured: AC50

Chain of Cellular tumor antigen p53 (Homo sapiens) (P04637 whole entry, looked up): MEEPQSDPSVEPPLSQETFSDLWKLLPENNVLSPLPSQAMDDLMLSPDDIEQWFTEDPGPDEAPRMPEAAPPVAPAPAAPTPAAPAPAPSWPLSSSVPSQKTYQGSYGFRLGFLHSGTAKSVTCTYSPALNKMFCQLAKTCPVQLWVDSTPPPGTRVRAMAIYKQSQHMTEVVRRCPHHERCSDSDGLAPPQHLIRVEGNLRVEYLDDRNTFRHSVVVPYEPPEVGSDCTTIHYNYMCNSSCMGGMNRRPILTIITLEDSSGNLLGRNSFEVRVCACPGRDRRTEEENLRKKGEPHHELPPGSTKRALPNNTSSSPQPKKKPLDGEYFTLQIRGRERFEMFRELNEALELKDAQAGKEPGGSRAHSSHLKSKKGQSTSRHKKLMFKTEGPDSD

CN1CCN2c3ccccc3Cc3ccccc3C2C1 (centres undefined)
inactive: [3] | [5]
active: [1] 38.9 µM | [2] 44.4 µM | [4] 37.8 µM | [6] 43.6 µM | [7] 52.7 µM | [8] 36.5 µM | [9] 50.1 µM | [10] 89.7 µM | [11] 34.1 µM | [12] 71.3 µM | [13] 57 µM | [14] 24.3 µM | [15] 0.877 µM

C[C@@H](O)[C@H]1C(=O)N2C(C(=O)O)=C(S[C@@H]3CN[C@H](C(=O)N(C)C)C3)[C@H](C)[C@H]12
inactive: [1] | [2] | [3] | [4] | [5] | [6]

O=C1CC[C@@H](C(=O)N2CSC[C@H]2C(=O)O)N1 ([pGlu]-[Thz]-OH)
inactive: [1] | [2] | [3] | [16]

Cc1ccccc1N1CCN(CCc2nnc3n2CCCC3)CC1
inactive: [1] | [2] | [3] | [4] | [5] | [6]

C=CCOc1ccc(CC(=O)O)cc1Cl
inactive: [1] | [2] | [3] | [4] | [5] | [6]

CCCCCCCCCCCCCCCC(=O)OC[C@@H](COP(=O)([O-])OCC[N+](C)(C)C)OC(=O)CCCCCCCCCCCCCCC
inactive: [1] | [2] | [3] | [4] | [6]

CCCCC(=O)O[C@]1(C(=O)CO)[C@H](C)C[C@H]2[C@@H]3CCC4=CC(=O)C=C[C@]4(C)[C@@]3(F)[C@@H](O)C[C@@]21C
inactive: [1] | [2] | [3] | [4] | [5] | [6]

O=C(O)c1ccc(OCCn2ccnc2)cc1
inactive: [1] | [2] | [3] | [4] | [5] | [6]

CCOC(=O)CC(=O)c1cc(F)c(Cl)nc1Cl
inactive: [1] | [2] | [3] | [4] | [5] | [6]

CN1C(=O)CC(c2ccccc2)C1=O (centres undefined)
inactive: [1] | [2] | [3] | [16] | [5]

CC=CC(=O)CC
inactive: [1] | [2] | [3] | [16] | [5]

OC[C@H]1O[C@@H](n2cnc3c2NC=NC[C@H]3O)C[C@@H]1O
inactive: [1] | [2] | [3] | [4] | [5] | [6]

CC1CCc2c(N3CCC(O)CC3)c(F)cc3c(=O)c(C(=O)O)cn1c23 (centres undefined)
inactive: [1] | [2] | [3] | [4] | [6]

CN[C@H](CC(C)C)C(=O)N[C@H]1C(=O)N[C@@H](CC(N)=O)C(=O)N[C@H]2C(=O)N[C@H]3C(=O)N[C@H](C(=O)N[C@H](C(=O)O)c4cc(O)cc(O)c4-c4cc3ccc4O)[C@H](O)c3ccc(c(Cl)c3)Oc3cc2cc(c3O[C@@H]2O[C@H](CO)[C@@H](O)[C@H](O)[C@H]2O[C@H]2C[C@](C)(N)[C@H](O)[C@H](C)O2)Oc2ccc(cc2Cl)[C@H]1O
inactive: [1] | [2] | [3] | [4] | [5] | [6]

Nc1ccc(S(=O)(=O)Nc2ccnn2-c2ccccc2)cc1
inactive: [1] | [2] | [3] | [4] | [6]

CCC(=O)OC(=O)CC
inactive: [1] | [2] | [3] | [16] | [5] | [6]

CC1=C(C(=O)O)N2C(=O)[C@@H](NC(=O)[C@H](N)c3ccc(O)cc3)[C@H]2SC1
inactive: [1] | [2] | [3] | [16] | [5] | [6]

CN(C)CCn1nnnc1SCC1=C(C(=O)O)N2C(=O)[C@@H](NC(=O)Cc3csc(N)n3)[C@H]2SC1
inactive: [1] | [2] | [3] | [16] | [5] | [6]

CC(=O)N[C@@H](CC(C)C)C(=O)O
inactive: [1] | [2] | [3] | [16] | [5] | [6]

CO/N=C(\C(=O)N[C@@H]1C(=O)N2C(C(=O)O)=CCS[C@H]12)c1csc(N)n1
inactive: [1] | [2] | [3] | [16] | [5] | [6]

OCc1ccccc1O
inactive: [1] | [2] | [3] | [16] | [5]

C[C@@]12C(=O)OC(=O)[C@]1(C)C1CCC2O1
inactive: [1] | [3] | [16] | [5]
active: [2] 0.446 µM | [6] 2.91 µM

CC1=C(/C=C/C(C)=C/C=C/C(C)=C/C=C/C=C(C)/C=C/C=C(C)/C=C/C2=C(C)CCCC2(C)C)C(C)(C)CCC1
inactive: [1] | [2] | [3] | [16] | [5] | [6]

CC1CCC(NC(=O)N(CCCl)N=O)CC1 (centres undefined)
inactive: [1] | [2] | [3] | [16] | [5] | [6]

CCCNC(C)C(=O)Nc1c(C)csc1C(=O)OC (centres undefined)
inactive: [1] | [2] | [3] | [16] | [5]

N=C(N=C(N)N)N1CCOCC1
inactive: [1] | [2] | [3] | [16] | [5] | [6]

CCN(CC)c1cccc(O)c1
inactive: [1] | [2] | [3] | [16] | [5] | [6]

H-RKDVY-OH
inactive: [1] | [2] | [3] | [16] | [5] | [6]

CNC(=O)OCc1cccc(COC(=O)NC)n1
inactive: [1] | [2] | [3] | [16] | [5]

Nc1cc(=O)[nH]c(N)n1
inactive: [1] | [2] | [3] | [16] | [5] | [6]

— PubChem BioAssay (EPA / NIEHS)
